Source: article PMC11574364

Tests used:
Assay in all cases: protein domain microarray probed with biotinylated miRNA; Domain array: 20 mM Tris-HCl pH 7.4, 200 mM KCl, 0.2 mM EDTA, 0.05% NP40, 2 ug/ul heparin, overnight 4 C. ORF array: PBS pH 7.0 with RNase inhibitor, 100 ng RNA; high values mean tight binding
Settings in all cases: ssRNA
[1] = molecular target: T1, hnRNP-M(3) (Homo sapiens, UniProt P52272)
T1 sequence: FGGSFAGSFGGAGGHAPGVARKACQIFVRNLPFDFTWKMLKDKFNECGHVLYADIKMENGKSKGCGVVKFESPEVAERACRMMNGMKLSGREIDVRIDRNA

[2] = molecular target: T2, NONO (Homo sapiens, UniProt Q15233)
T2 sequence: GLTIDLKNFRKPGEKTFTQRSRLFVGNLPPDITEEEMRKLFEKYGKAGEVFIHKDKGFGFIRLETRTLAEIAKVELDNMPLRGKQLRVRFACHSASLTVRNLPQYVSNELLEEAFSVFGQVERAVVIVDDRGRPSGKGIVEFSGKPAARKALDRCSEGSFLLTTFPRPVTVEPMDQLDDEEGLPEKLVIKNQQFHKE

[3] = molecular target: HNRNPCL3/4 (Homo sapiens, UniProt O60812)
HNRNPCL3/4, sequence (O60812 1-110): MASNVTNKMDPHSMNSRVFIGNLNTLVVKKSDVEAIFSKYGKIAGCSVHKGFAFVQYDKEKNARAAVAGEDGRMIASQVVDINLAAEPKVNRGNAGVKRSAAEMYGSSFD

[4] = molecular target: ELAVL3 (Homo sapiens, UniProt Q14576)
ELAVL3, sequence (Q14576 20-367): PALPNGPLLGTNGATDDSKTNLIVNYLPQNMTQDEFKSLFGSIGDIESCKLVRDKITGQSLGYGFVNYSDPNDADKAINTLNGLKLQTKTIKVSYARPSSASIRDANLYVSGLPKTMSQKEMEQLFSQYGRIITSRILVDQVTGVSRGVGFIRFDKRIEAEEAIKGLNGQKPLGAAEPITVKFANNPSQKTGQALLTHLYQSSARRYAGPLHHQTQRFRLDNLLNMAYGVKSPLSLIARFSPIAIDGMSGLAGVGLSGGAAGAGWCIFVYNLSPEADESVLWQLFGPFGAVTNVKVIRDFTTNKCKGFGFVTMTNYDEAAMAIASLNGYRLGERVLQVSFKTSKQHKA

[5] = molecular target: CPSF6 (Homo sapiens, UniProt Q16630)
CPSF6, sequence (Q16630 60-180): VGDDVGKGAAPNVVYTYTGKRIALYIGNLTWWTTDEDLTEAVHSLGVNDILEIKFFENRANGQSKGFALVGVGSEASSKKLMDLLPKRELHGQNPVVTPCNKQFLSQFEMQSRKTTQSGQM

[6] = molecular target: hnRNP-CL1 (Homo sapiens, UniProt O60812)
hnRNP-CL1, sequence (O60812 1-110): as the sequence (O60812 1-110) above

[7] = molecular target: EIF4B (Homo sapiens, UniProt P23588)
EIF4B, sequence (P23588 75-190): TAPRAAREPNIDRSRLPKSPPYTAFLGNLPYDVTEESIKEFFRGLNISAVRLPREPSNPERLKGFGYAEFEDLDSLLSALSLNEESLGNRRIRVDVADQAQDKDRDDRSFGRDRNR

[8] = molecular target: T3, HTF9C (Homo sapiens, UniProt Q8IZ69)
T3 sequence: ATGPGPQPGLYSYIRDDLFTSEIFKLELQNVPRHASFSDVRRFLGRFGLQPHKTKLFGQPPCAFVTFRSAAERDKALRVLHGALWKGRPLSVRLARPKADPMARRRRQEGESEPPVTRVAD

[9] = molecular target: T4, NSAP1 (Homo sapiens, UniProt O60506)
T4 sequence: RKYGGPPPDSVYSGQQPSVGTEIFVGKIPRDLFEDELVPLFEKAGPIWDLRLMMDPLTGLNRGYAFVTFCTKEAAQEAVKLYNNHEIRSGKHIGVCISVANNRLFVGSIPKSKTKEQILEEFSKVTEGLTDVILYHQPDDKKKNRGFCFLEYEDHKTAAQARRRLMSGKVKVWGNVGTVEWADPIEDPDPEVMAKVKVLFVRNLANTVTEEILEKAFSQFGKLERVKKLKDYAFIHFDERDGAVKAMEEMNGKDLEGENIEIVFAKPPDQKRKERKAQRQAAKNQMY

[10] = molecular target: T5, DAZ2/3 (Homo sapiens, UniProt Q9NR90)
T5 sequence: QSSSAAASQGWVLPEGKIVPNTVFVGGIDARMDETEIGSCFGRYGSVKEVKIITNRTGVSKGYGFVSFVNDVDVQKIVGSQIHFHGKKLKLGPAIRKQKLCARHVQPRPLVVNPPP

[11] = molecular target: hnRNP-D0 (Homo sapiens, UniProt Q14103)
hnRNP-D0, sequence (Q14103 80-280): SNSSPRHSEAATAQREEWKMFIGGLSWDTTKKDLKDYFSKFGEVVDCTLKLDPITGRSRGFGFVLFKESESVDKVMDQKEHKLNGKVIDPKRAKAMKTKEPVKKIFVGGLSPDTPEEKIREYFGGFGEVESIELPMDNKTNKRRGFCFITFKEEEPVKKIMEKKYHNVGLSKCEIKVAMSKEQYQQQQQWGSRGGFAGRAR

[12] = molecular target: PABPC1L (Homo sapiens, UniProt Q4VXU2)
PABPC1L, sequence (Q4VXU2 1-390): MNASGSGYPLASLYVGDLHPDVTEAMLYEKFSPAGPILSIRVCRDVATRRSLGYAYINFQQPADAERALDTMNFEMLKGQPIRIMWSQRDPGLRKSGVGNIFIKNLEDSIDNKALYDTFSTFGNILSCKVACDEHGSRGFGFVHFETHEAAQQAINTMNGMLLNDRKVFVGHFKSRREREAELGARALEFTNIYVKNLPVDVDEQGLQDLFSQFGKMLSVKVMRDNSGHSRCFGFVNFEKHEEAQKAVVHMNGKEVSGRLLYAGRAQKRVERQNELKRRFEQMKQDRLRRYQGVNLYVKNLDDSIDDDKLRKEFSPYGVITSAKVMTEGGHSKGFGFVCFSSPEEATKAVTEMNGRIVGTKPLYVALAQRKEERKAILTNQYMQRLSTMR

[13] = molecular target: NCL (Homo sapiens, UniProt P19338)
NCL, sequence (P19338 288-670): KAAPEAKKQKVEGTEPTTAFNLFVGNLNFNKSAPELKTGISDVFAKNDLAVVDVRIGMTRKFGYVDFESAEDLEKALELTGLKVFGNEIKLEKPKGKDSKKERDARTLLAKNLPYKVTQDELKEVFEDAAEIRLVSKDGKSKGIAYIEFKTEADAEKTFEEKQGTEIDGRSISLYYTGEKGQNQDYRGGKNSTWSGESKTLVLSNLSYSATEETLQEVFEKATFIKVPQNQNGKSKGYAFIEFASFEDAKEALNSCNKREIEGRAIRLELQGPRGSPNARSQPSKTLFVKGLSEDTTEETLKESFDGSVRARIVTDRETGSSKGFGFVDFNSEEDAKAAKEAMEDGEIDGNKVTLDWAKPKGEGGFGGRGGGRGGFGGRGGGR

[14] = molecular target: T6, PABPN1 (Homo sapiens, UniProt Q86U42)
T6 sequence: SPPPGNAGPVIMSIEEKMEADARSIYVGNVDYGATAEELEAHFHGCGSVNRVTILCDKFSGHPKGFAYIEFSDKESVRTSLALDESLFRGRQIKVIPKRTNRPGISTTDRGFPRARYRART

[15] = molecular target: T7, CNOT4 (Homo sapiens, UniProt O95628)
T7 sequence: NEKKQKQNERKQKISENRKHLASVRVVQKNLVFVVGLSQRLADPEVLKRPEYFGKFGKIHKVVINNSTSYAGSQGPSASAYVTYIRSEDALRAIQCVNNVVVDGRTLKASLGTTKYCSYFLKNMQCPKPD

[16] = molecular target: T8, CSTF2 (Homo sapiens, UniProt P33240)
T8 sequence: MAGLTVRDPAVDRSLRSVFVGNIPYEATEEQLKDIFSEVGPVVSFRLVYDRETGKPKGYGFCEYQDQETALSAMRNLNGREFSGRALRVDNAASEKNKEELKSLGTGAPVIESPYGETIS

[17] = molecular target: T9, DRBP1(3-4) (Homo sapiens, UniProt Q8IUH3)
T9 sequence: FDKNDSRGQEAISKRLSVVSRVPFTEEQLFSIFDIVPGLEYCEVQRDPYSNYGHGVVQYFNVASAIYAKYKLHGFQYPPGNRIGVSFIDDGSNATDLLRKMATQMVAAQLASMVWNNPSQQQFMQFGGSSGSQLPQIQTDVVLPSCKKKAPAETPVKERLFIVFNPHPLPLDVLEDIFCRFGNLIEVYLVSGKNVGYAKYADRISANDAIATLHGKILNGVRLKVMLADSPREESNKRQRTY

[18] = molecular target: hnRNP-A/B (Homo sapiens, UniProt Q99729)
hnRNP-A/B, sequence (Q99729 50-250): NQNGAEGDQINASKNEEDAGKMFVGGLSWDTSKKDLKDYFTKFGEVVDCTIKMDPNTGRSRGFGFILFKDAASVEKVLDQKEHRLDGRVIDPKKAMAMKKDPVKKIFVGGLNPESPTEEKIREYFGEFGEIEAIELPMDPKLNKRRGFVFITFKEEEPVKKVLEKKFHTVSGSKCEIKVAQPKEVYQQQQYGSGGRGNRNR

[19] = molecular target: T10, CPSF7 (Homo sapiens, UniProt Q8N684)
T10 sequence: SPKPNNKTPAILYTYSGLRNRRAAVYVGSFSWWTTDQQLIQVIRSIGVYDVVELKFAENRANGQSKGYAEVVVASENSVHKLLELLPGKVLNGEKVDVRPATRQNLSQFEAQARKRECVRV

[20] = molecular target: HNRNPA1L2 (Homo sapiens, UniProt Q32P51)
HNRNPA1L2, sequence (Q32P51 1-205): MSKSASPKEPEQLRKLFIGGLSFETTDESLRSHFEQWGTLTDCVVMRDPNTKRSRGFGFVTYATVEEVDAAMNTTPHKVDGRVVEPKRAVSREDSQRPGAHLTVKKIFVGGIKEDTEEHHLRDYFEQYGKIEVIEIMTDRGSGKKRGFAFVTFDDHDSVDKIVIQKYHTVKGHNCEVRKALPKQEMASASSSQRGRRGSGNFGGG

Sequence | binding signal [1] [fluorescence intensity] | binding signal [2] [fluorescence intensity] | binding signal [3] [fluorescence intensity] | binding signal [4] [fluorescence intensity] | binding signal [5] [fluorescence intensity] | binding signal [6] [fluorescence intensity] | binding signal [7] [fluorescence intensity] | binding signal [8] [fluorescence intensity] | binding signal [9] [fluorescence intensity] | binding signal [10] [fluorescence intensity] | binding signal [11] [fluorescence intensity] | binding signal [12] [fluorescence intensity] | binding signal [13] [fluorescence intensity] | binding signal [14] [fluorescence intensity] | binding signal [15] [fluorescence intensity] | binding signal [16] [fluorescence intensity] | binding signal [17] [fluorescence intensity] | binding signal [18] [fluorescence intensity] | binding signal [19] [fluorescence intensity] | binding signal [20] [fluorescence intensity]
UGAGGUAGUAGGUUGUAUGGUU | 78.7 ± 6.91 | 41.2 ± 0.665 | 34.6 ± 6.43 | 1020 ± 53.3 | 26.1 ± 6.17 | 43.3 ± 2.77 | 2140 ± 29.2 | 104.2 ± 0.884 | 1830 ± 24.4 | 151 ± 11.5 | 1386 ± 9.72 | 1355 ± 13.5 | 2733 ± 6.99 | 2730 ± 37.5 | 263.8 ± 1.66 | 877 ± 50.3 | 95.6 ± 13.4 | 1148 ± 9.7 | 58.9 ± 3.79 | 644 ± 46.8
UGAGGUAGUAGGUUGUGUGGUU | 112 ± 17.8 | 62.6 ± 1.97 | 36.4 ± 6.48 | 1280 ± 96.1 | 32.1 ± 8.4 | 77.6 ± 17.1 | 2502 ± 2.61 | 182 ± 12.4 | 1770 ± 45.4 | 288 ± 6.91 | 1275 ± 12.6 | 1150 ± 102 | 2320 ± 38.6 | 2208 ± 3.21 | 448 ± 8.85 | 1760 ± 71.7 | 117 ± 36.4 | 1294 ± 7.55 | 106 ± 4.55 | 551 ± 58
AGAGGUAGUAGGUUGCAUAGUU | 68.4 ± 19.5 | 26.1 ± 4.07 | – | 1430 ± 30.2 | – | – | 3250 ± 198 | 78 ± 2.68 | 1900 ± 59.9 | 260 ± 18.7 | 1690 ± 40.2 | 1740 ± 116 | 3640 ± 50 | 3510 ± 43.1 | 230 ± 7.35 | 1640 ± 152 | 63.1 ± 5.42 | 1830 ± 93.1 | 48.3 ± 8.88 | 630 ± 43.3
CAGUGCAAUGAUGAAAGGGCAU | 37.9 ± 1.35 | – | 29.9 ± 0.976 | 868 ± 33.5 | 39.2 ± 6.51 | 23 ± 5.29 | 1810 ± 123 | 52.8 ± 3.39 | 398 ± 6.14 | 70.6 ± 0.849 | 338 ± 13.6 | 990.7 ± 2.47 | 2833 ± 25.8 | 2170 ± 30.4 | 235.49 ± 0.198 | 484 ± 5.24 | 77 ± 15.6 | 1111 ± 3.46 | 47.8 ± 6.69 | 236 ± 20
UAGCUUAUCAGACUGAUGUUGA | 20.6 ± 3.13 | – | 22.52 ± 0.0849 | 508 ± 14.6 | 36.4 ± 14.3 | – | 24.6 ± 5.08 | – | 42.1 ± 2.96 | 153 ± 9.91 | 106 ± 5.55 | 126 ± 31.5 | 1820 ± 62.5 | 329 ± 38.4 | 35.05 ± 0.099 | 142 ± 42.3 | – | 108 ± 7.62 | – | –
UGAGGUAGUAGGUUGUAUAGUU | 22.8 ± 3.08 | 20.7 ± 2.69 | 22.3 ± 2.99 | 476 ± 12.5 | 23 ± 8.56 | 31.8 ± 10.7 | 883 ± 50 | – | 755 ± 86.6 | 37.8 ± 6.41 | 580 ± 40.2 | 626 ± 62.6 | 1458 ± 3.11 | 2100 ± 89.2 | 73.77 ± 0.226 | 546 ± 37.1 | – | 453 ± 6.64 | 21.4 ± 4.04 | 226 ± 23.1
